PubChem BioAssay AID1422 (Emory University Molecular Libraries Screening Center, 2008)
“And” between values parts separate entries of the source, which are not always exact repeats. Identical values can stand only once. Out of some 260,000 compounds screened, about 1,300 (0.5%) were called active.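 Rule for the calls: active = percent inhibition above 40 after rounding to a whole number; inactive = the rest.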 Shown is part of a subset that was picked to be rich in actives. Where a structure was tested more than once in an assay, its records may differ in their call.

Target: Prostaglandin E2 receptor EP2 subtype (Homo sapiens) (UniProt P43116)
Assay: blockers of PGE2-driven EP2 cAMP signalling – TR-FRET cAMP, C6 glioma cells, primary screen (AID 1422);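 note: rat C6 glioma host cells with rolipram phosphodiesterase inhibitor present; the protocol text gives 20 µM as final concentration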
Details: C6 glioma cells expressing human EP2, cAMP TR-FRET; at 25 µM; stronger effect = higher value; cells stimulated with saturating PGE2

Chain of Prostaglandin E2 receptor EP2 subtype (Homo sapiens) (P43116 whole entry, looked up): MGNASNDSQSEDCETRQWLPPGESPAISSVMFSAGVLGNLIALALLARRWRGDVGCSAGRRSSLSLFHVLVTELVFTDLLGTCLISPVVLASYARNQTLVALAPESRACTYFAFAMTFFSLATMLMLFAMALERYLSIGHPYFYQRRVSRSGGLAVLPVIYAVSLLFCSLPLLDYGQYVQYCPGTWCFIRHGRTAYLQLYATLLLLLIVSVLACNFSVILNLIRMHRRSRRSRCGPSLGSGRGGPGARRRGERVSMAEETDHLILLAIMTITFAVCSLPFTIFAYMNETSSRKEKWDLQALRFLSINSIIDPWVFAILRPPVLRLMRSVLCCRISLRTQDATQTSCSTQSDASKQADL

inhibition, 113% (active) and 18.5% (inactive):
Oc1c(Cl)cc(Cl)c(Cl)c1Cc1c(O)c(Cl)cc(Cl)c1Cl

inhibition, inactive:
O=C(Nn1c(-c2ccccc2)nc2ccccc2c1=O)c1ccc([N+](=O)[O-])cc1 6.91%, Cc1cccc2c(C(=O)Nc3cccc(C(=O)N4CCCCC4)c3)cc(=O)[nH]c12 4.42%, CCn1cc(C(=O)N[C@@H](C)Cn2nnc3ccccc32)c(=O)c2ccc(C)nc21 9.07%, CCCC(=O)C1CCN(Cc2ccccc2)CC1 13%, CCOC(=O)c1cnc2c(c(C)nn2CC)c1Cl 4.46%, Cc1ccc(NC(=S)NC(=O)/C=C/c2ccc(Cl)cc2)cc1 5.92%, c1ccc2sc(NN=C3CCCC3)nc2c1 1.63%, COc1cc(C)c(CNC(=O)c2cccc(-n3cnnc3)c2)cc1C(C)C 4.98%, O=C(NCc1noc(-c2ccccc2)n1)c1cc(-c2ccccn2)n[nH]1 4.63%, COc1ccccc1OCC(O)Cn1c(=N)n(C)c2ccccc21 (stereo unspecified) 8.65%, O=C(CN1N=C(c2ccccc2)Cn2c(cc3sccc32)C1=O)NCC1CCCO1 (stereo unspecified) 4.16%, O=C(O)C1CCN(C(=O)OCc2ccccc2)CC1 7.11%, O=c1c2ccc(Br)c3cccc(c32)c2nc3ccccc3n12 6.4%, C(=N/N1CCN(c2ccccc2)CC1)/c1cccs1 6.51%, Cc1ccc(NC(=O)CSc2nnc(-c3ccncc3)n2C2CCCCC2)c(C)c1 15.8%, COc1ccc(C2(O)CCN(CCN3CCCCC3)CC2)c(OC)c1 12.5%, CCOc1ccc2nc(NC(=O)c3ccc(NC(C)=O)cc3)sc2c1 11.4%, O=C1c2cccc3cccc(c23)C(=O)N1c1ccc(N2C(=O)c3cccc4cccc(c34)C2=O)cc1 9.96%, COc1ccc2[nH]c3ccc(OC)cc3c2c1 6.17%, Cc1cccc2c(=O)c(C(=O)NN)c[nH]c12 5.35%, CCCc1[nH]nc2c1C(c1c(C)nn(-c3ccccc3)c1Cl)C(C#N)=C(N)O2 (stereo unspecified) 25.4%, CC(Nc1nc(N2CCOCC2)nc2ccccc12)c1ccccc1 (stereo unspecified) 7.73%, COc1ccccc1NC(=O)C1=C(C)NC2=C(C(=O)CCC2)C1c1ccc(C)o1 (stereo unspecified) 2.07%, CC(Sc1nnc(-c2cccnc2)n1-c1ccccc1)C(=O)Nc1ccc(N)cc1 (stereo unspecified) 14.6%, COC(=O)c1ccc(-n2nnnc2SCC(=O)NCc2cccs2)cc1 10.1%, CCc1ccc2nc3sc(C(=O)OC)c(N)c3cc2c1 11.6%, CC(=O)Nc1cccc([N+](=O)[O-])c1 3.91%, CC(Nc1nc(N2CCN(CCO)CC2)nc2ccccc12)c1ccccc1 (stereo unspecified) 7.4%, O=C(O)COc1nc(N2CCCCC2)nc(N2CCCCC2)n1 11.5%, COCCNS(=O)(=O)c1ccc2[nH]c(=O)[nH]c2c1 9.6%, Cc1cc(C(=O)NCCc2ccc(Cl)cc2)n(-c2ccccc2)n1 6.8%, O=C(NC1CCN(Cc2ccccc2)CC1)c1c(F)cccc1F 2.64%, COc1ccc(C(=O)O/N=C(\N)Cc2ccc(Cl)cc2Cl)cc1OC 14.2%, COc1ccc(C(c2nnnn2CC2CCCO2)N2CCN(C3CCCCC3)CC2)cc1 (stereo unspecified) 1.12%, CCc1cc2cc3c(cc2nc1SCC(=O)Nc1ccccc1Br)OCCO3 8.66%, CCCC(c1nnnn1C1CCCCC1)N1CCN(c2ccccc2)CC1 (stereo unspecified) 5.51%, Cc1nnc(NC(=O)CN2CCN(C3CCCCC3)CC2)s1 13.3%, CN(C)S(=O)(=O)c1ccc(S(=O)(=O)N2CCN(c3ccccc3F)CC2)cc1 15.4%, Cc1cc(C)c2[nH]c(C)c(CN(C)Cc3ccccc3)c(=O)c2c1 12%, O=c1[nH]c2cc3c(cc2cc1CN(Cc1cccnc1)S(=O)(=O)c1ccc(Cl)cc1)OCCO3 19.4%, CCOC(=O)CNC(=O)CSc1nnnn1-c1cc(C)ccc1C -1.57%, N#CCN1CCN(c2ncnc3sc4c(c23)CCCC4)CC1 12.8%, CNc1ncnc2c1ncn2[C@@H]1O[C@H](CO)[C@H](O)C1O (stereo partly specified) 13.5%, COc1ccc(CNc2sc3c(c2C(=O)Nc2ccccc2OC)CCC3)cc1 8.59%, Cc1ccc2[nH]c(=O)c(CN(Cc3ccccc3Cl)C(=O)N3CCCC3)cc2c1 11.3%, COc1ccccc1N=C1Sc2nc3cc4c(cc3cc2CN1CC1CCCO1)OCO4 (stereo unspecified) 9.09%, COc1ccc2cc(CN(C(=O)Nc3ccc(F)cc3)C3CCCC3)c(=O)[nH]c2c1 8.38%, Cc1sc2nc(C(C)C)nc(SCC(=O)NCc3ccccc3)c2c1C 4.54%, CCOc1ccc(C2C(C(=O)c3ccco3)=C(O)C(=O)N2CCOC)cc1OC (stereo unspecified) 8.68%, Cc1nn(C)cc1S(=O)(=O)N(Cc1ccncc1)C1CC1 7.77%, COc1ccc(Nc2ncnc3sc(-c4ccccc4)cc23)c(OC)c1 15.7%, COc1ccc2[nH]c(=S)cc(C)c2c1 7.37%, CC(=O)Nc1ccc(-c2csc(NC=C3C(=O)OC(C)(C)OC3=O)n2)cc1 2.63%, COc1ccc(CNC(=O)CCSc2nc(-c3ccco3)cc(C(F)(F)F)n2)cc1 9.17%, CN(C)CCCNC(=O)C(=O)Nc1ccc2c(c1)OCO2 13.4%, Cc1ccc(NC=C2C(=O)OC(C)(C)OC2=O)cc1Cl 10%, O=c1cc(CSc2nnc(Cn3nnc4ccccc43)o2)c2ccccc2[nH]1 7.33%, CCOc1ccc(NC(=S)N(CCO)Cc2cc3c(C)cc(C)cc3[nH]c2=O)cc1 6.48%, Cc1ccccc1NC(=S)Nc1cccc([N+](=O)[O-])c1 10.2%, CCCN1/C(=C/c2ccc3ccccc3[n+]2CC)Sc2cc(NC(C)=O)ccc21 13.2%, CCn1cc(C(=O)N2CCC(n3c(C)nc4sc(C)c(C)c4c3=O)CC2)cn1 -0.97%, Cn1c(=O)c2cc(S(=O)(=O)NC3(c4ccccc4F)CC3)ccc2n(C)c1=O 10.9%, Cc1nn(CCC(=O)NC2(c3ccccc3)CCCC2)c(C)c1C 7.61%, Cc1ccc2c(c1)C1CN(C)CCC1N2C(=O)c1ccccc1NS(=O)(=O)c1ccc(F)cc1C (stereo unspecified) 8.83%, CC(C)n1c(SCC(=O)N(Cc2ccccc2)C(C)(C)C)nc2c1c(=O)n(C)c(=O)n2C 9.83%, Cc1ccc(CN(Cc2cc3c(C)cc(C)cc3[nH]c2=O)C(=O)NC2CCCCC2)cc1 8.55%, CC1=NN(Cc2ccccc2)C(=O)/C1=C/c1ccc(N(C)C)cc1 18.2%, COc1cc(C=C2C(=O)OC3(CCCC3)OC2=O)ccc1OCc1ccccc1F 13.4%, COC(=O)c1ccccc1NC(=O)CSc1nnc2c(C)cc3cc4c(cc3n12)OCCO4 7.88%, N#CC1=C(N)Oc2cc(O)ccc2C1C1CCCCC1 (stereo unspecified) 7.43%, COc1ccccc1CNC(=O)C1CCN(c2cnccn2)CC1 9.64%, CCOc1cc(-c2cc(-c3ccc(OC)cc3)nc(N)c2C#N)ccc1O 13.6% and 5.97%, CCN1/C(=C/C(=S)Nc2ccccc2)Sc2ccccc21 11.8%

inhibition, active:
O=C(Nc1ccccc1Cl)/C(Cl)=C(\Cl)S(=O)c1ccccc1 (stereo unspecified) 57.5%, CC1=CC(C)(C)N(C(=O)CSc2nnc(-c3ccccc3)o2)c2ccc(C)cc21 45.4%, C[N+]1(CCN=C=NC2CCCCC2)CCOCC1 42.8%, C[C@H]1O[C@@H](CC(=O)O)Cc2c1c(O)c1c(O)cc(-c3cc(=O)c4c(=O)c5c(c(=O)c=4c3=O)C[C@H](CC(=O)O)O[C@@H]5C)c(O)c1c2O 41.5%, O=C(/C=C/c1ccc(Cl)c([N+](=O)[O-])c1)c1cccnc1 43.7%, Fc1ccc2[nH]c3c(N4CCSCC4)ncnc3c2c1 59.2%, Cc1c(O)c(Br)c(C)c(O)c1Br (tested in a mixture with another compound) 105%, COc1ccc2[nH]c3cc4c(=O)c5cc(OC)ccc5[nH]c4cc3c(=O)c2c1 49.6%, CC(Nc1nc(N2CCCC2)nc2ccccc12)c1ccccc1 (stereo unspecified) 48.2%, COc1cccc(/C=N/Nc2cc(C)nc(-c3ccccc3O)n2)c1O 39.9%, O=C(O)c1c(Br)c(Br)c(Br)c(Br)c1C1c2ccc(O)cc2Oc2cc(O)ccc21 46.5%, ClC(Cl)(Cl)C(N1CCN(c2ccccc2)CC1)N1CCN(c2ccccc2)CC1 46.7%, COC(=O)C1=C(C)NC2=C(C(=O)c3ccccc32)C1c1ccc(-c2ccc(C(=O)O)cc2)o1 (stereo unspecified) 42.5%, O=C(Nc1ccccc1)c1nnsc1S(=O)(=O)c1ccc(Cl)cc1 114%, O=C1C=C(c2ccc(Cl)cc2)C(=O)N1Nc1ccccc1 134%, CC(C)(C)NCC[C@@H](O)c1cc(C(F)(F)F)nc2c(C(F)(F)F)cccc12 48.9%, O=c1oc2ccccc2cc1-c1csc(Nc2cccc(O)c2)n1 117%
